Test results as given in ChEMBL document CHEMBL3988442, “University of Dundee, Small-Polar-MMV Screening Library” (2021).
Among all 48,000 compounds or so, about 13,000 (27%) showed an effect of 50% or more. This is one part of the list.

What follows are molecules tested on Wolbachia pipientis (assay: Anti-Wolbachia Cell-Based Screen). Settings: 5 µM.
Assay type: functional
Design: scale not given: in the data most compounds retested in dose-response had high values

| SMILES | Percent Effect [%] |
| --- | --- |
| CC(NC1(CNC(=O)OC(C)(C)C)CCOCC1)c1ccccc1 (centres undefined) | 3.949 |
| Cc1c(C(=O)N2CCC3(CCCN(CC4CC4)C3=O)C2)ccn1C (centres undefined) | -5.125 |
| N#Cc1ccnc(N2CCN(CC(O)c3cccc(F)c3)CC2)c1 (centres undefined) | -9.554 |
| COc1c(CNCc2ccccc2Cn2cncn2)c(C)nn1C | -0.9882 |
| CCN(CC)C1CCN(C(=O)c2cc(CC(C)C)nn2CC)C1 (centres undefined) | 33.04 |
| CCOC(=O)CC1(Nc2nc(C)nc3c2cnn3C)CCCCC1 | 107.9 |
| CCOC(=O)CCCNc1nc(C(C)(C)C)nc2c1cnn2C | 0.3135 |
| Br.Cc1ccccc1OC1CCN(CC(=O)Nc2ccn(C)n2)CC1 | 95.2 |
| Cn1c(-c2ccccc2Cl)nc2cc(C(=O)NCC3(CO)CC3)cnc21 | 10.87 |
| CNC(=O)c1cccc(CCNC2CCSc3ccccc32)c1 (centres undefined) | -5.556 |
| Cc1noc(C)c1CNC(=O)N1CCC(C(O)c2ccccc2)CC1 (centres undefined) | -2.263 |
| Cc1occc1C(=O)N1CC[C@@H]2[C@@H](CO[C@H]2CNS(C)(=O)=O)C1 | -7.18 |
| Cc1cc2c(=O)n3c(nc2s1)CCN(C(=O)c1cnn(C)c1C)CC3 | -11.91 |
| O=C(c1cccnc1N1CCOCC1)N1CCCC(n2ccnc2)C1 (centres undefined) | -11.91 |
| CCn1ccnc1CNC1CC(=O)N(CCc2cccc(Cl)c2)C1 (centres undefined) | 120.9 |
| CC(C)(C)CC(=O)Nc1ncn(CC(=O)NCc2ccccc2)n1 | 0.2654 |
| NC(=O)CCNC(=O)NCC1(c2ccccc2Cl)CCC1 | -8.555 |
| CC[C@@H]1N(Cc2ccc(OC)cc2)CCC[C@]12CCC(=O)N2CCOC.O=C(O)C(F)(F)F | 91.26 |
| CCCn1nccc1C(=O)N1CCN(C(=O)C2CC2)[C@@H]2CS(=O)(=O)C[C@@H]21 | 17.33 |
| COCCCNC(=O)Cn1nnc(-c2cc3ccccc3o2)n1 | -9.995 |
| Cc1ccc(CNC(=O)c2ccc(CNS(C)(=O)=O)o2)cc1F | 2.956 |
| CC(C)(C)c1n[nH]cc1CNCC1CCN(C2CC2)C1.Cl (centres undefined) | 3.787 |
| CC(C)(C)CC(=O)N1CCC(n2cc(C3(O)CCCC3)nn2)CC1 | 20.32 |
| CN(Cc1cccnc1)[C@@H]1CN(c2ccccn2)[C@@H]2CCCO[C@H]12 | 82.23 |
| CN(C)CC1CN(Cc2csc(C3CCCC3)n2)CCO1 (centres undefined) | 6.428 |
| CCS(=O)(=O)N1CCc2ccc(NC(=O)Nc3cccc(C)c3)cc21 | 127.7 |

| SMILES | Percent Effect [%] |
| --- | --- |
| Cc1ccc(CCNC(=O)c2cccnc2)o1 | -1.027 |
| O=C(CCCn1nnc(-c2ccc(F)cc2)n1)N1CCOCC(CO)C1 (centres undefined) | -1.392 |
| COc1ncnc(N)c1CNCC(C)Oc1ccccc1Cl (centres undefined) | -1.664 |
| CCOCC(=O)N1CCC2(CC1)CC(c1ccccc1)CO2 (centres undefined) | 118.3 |
| CNc1nccnc1C1CN(Cc2ccc(OCC(=O)O)cc2)CCO1 (centres undefined) | 142.7 |
| Cc1ccccc1C1(CNc2nnc(C)c(C)c2C#N)CCOCC1 | 10.33 |
| CC(C)COc1cncc(NC(CO)c2ccco2)n1 (centres undefined) | -5.064 |
| Cc1nc2c(c(C)c1CC(=O)NC(C)c1ccccc1)c(=O)[nH]n2C (centres undefined) | -24.46 |
| O=C(NCCC1=CCCCC1)c1n[nH]c2c1CCCC2 | 109.4 |
| Cn1ccc(C(=O)Nc2nnc(-c3ccccn3)[nH]2)cc1=O | -6.589 |
| CC(=O)N(Cc1noc(C)n1)C1CCN(Cc2cccc(C#N)c2)C1 (centres undefined) | 124.3 |
| COc1ccccc1C(O)Cn1cc(C(=O)NCC2CC2)nn1 (centres undefined) | -12.95 |
| CC(C)(N)c1cn(C2CCN(C(=O)CCC3CCCCC3)CC2)nn1 | -21.08 |
| CCn1nc2c(cc1=O)CN(CCOc1ccc(C#N)cc1)CC2 | 2.029 |
| Cc1ccc(OCC(=O)NCC(C)C)nc1 | 0.1298 |
| Cc1cc(CS(=O)(=O)CC(=O)N2c3ccccc3CC2C)no1 (centres undefined) | 4.378 |
| CO[C@H]1CCN(C(=O)c2ccc3[nH]nnc3c2)C[C@@]12CCCO2 | 102.9 |
| CN(Cc1cccs1)C(=O)c1ccc(=O)n(C)c1 | 1.128 |
| Cc1nc2c(c(C)c1CC(=O)Nc1ccc(Cl)cc1)c(=O)[nH]n2C | -4.982 |
| Cc1cnc(N2CCC3(C2)C(=O)N(C)CCN3Cc2cccnc2)nc1.O=C(O)C(F)(F)F.O=C(O)C(F)(F)F (centres undefined) | 1.691 |
| Cc1ccc(CN(Cc2ncc[nH]2)C2CC(C)(C)NC(C)(C)C2)o1.O=C(O)CC(O)(CC(=O)O)C(=O)O | 124 |
| CC(=O)NC1CCc2ccc(S(=O)(=O)NCc3ncccc3C)cc21 (centres undefined) | 37.01 |
| CCOc1nnc(CN(CC)CC(=O)NC(C)(C)C)s1 | 93.91 |
| C[C@H](CCO)NS(=O)(=O)c1ccc(Br)cn1 | 0.586 |
| CSCc1nc(CCNC(=O)C2CCCN(C(C)=O)C2)cs1 (centres undefined) | 1.152 |
| O=C(N[C@@H]1CCNC[C@H]1O)c1ccccc1OC(F)(F)C(F)F | -13.38 |

| SMILES | Percent Effect [%] |
| --- | --- |
| COc1cccc(-c2cnc3n2CCC32CCN(C(C)=O)CC2)c1 | 0.6434 |
| Cc1ccc(N2CCCC(NCc3ccc(-n4ccnc4)cc3)C2)nn1 (centres undefined) | 9.457 |
| Cc1cnn(CCC(=O)NCc2ccc(N(C)C)c(C)c2)c1 | 4.786 |
| Cc1cc(F)cc(S(=O)(=O)NCCCN2CCC(O)CC2)c1 | 17.75 |
| O=C(O)C(F)(F)F.c1coc(CN2CCc3onc(Cn4cccc4)c3C2)c1 | -0.2735 |
| CCCS(=O)(=O)N1CC[C@H]2O[C@H](c3nnc(C)o3)CC[C@H]21 | -25.7 |
| Cc1ccc(C(F)(F)F)cc1NC(=O)C1CCCN1 (centres undefined) | 84.86 |
| O=C(NCc1ccc(CN2CCCC2)cc1)NCc1ccon1 | -9.348 |
| COC(=O)c1cc(CN2CCN(c3nc(C)cnc3C)CC2)ccc1O | -22.17 |
| COCC1c2c(cnn2CC2CC2)CCN1Cc1ccsc1.O=C(O)C(F)(F)F.O=C(O)C(F)(F)F (centres undefined) | 107.6 |
| O=C(c1cc[nH]n1)N1CCCC1c1cncc(CN2CCOCC2)n1 (centres undefined) | 91.81 |
| CCOC[C@H]1CC[C@H]2[C@H](CCN2C(=O)c2ccncc2F)O1.O=C(O)C(F)(F)F | 0.195 |
| Cc1ccc(CNCc2c[nH]nc2C(C)(C)C)c(OC2CCOC2)c1 (centres undefined) | 13.41 |
| CC(C)(CNc1ccc(S(=O)(=O)C(F)F)cc1)N1CCOCC1 | 2.444 |
| COC(=O)C(C)N(Cc1cc(C)on1)C1CC1 (centres undefined) | -2.266 |
| O=C(NC1COC2(CCN(Cc3cccs3)CC2)C1)c1ccccn1.O=C(O)C(F)(F)F (centres undefined) | -12.32 |
| CCC1=N[C@@]2(CC[C@@H]3CN(C(=O)NCC(C)C)C[C@@H]32)C(=O)N1CC(C)C | -11.82 |
| CC(=O)N1CCc2[nH]nc(C(=O)N3CCOCC3)c2C1 | -13.35 |
| Cc1nn(-c2ccccc2)c2c1C(c1ccc(C(=O)O)cc1)CC(=O)N2 (centres undefined) | -3.155 |
| CCC(NC(=O)NC1CCN(S(C)(=O)=O)CC1)c1cccs1 (centres undefined) | 5.409 |
| Cc1ccccc1-c1noc(CN2CCC(N3CCNC3=O)CC2)n1 | 89.22 |
| COCCN(CCOC)C(=O)NC1CCCCC1 | -2.793 |
| O=C(Nc1cccc(F)c1)N1CCN(Cc2noc(C3CC3)n2)CC1 | -10.54 |
| CCOc1ccc(Cl)c(C(=O)N2CCN(CCO)CC2)n1 | -4.151 |
| COCc1nc(C(=O)NS(=O)(=O)c2ccc(OC)c(C)c2)cs1 | -15.7 |
| Cc1cccc(C(C)CNS(=O)(=O)CCCC#N)c1 (centres undefined) | 5.748 |

| SMILES | Percent Effect [%] |
| --- | --- |
| O=C(NCc1cc(O)ncn1)C1CCOc2ccccc2C1 (centres undefined) | 8.885 |
| CN(Cc1nnc(C2CC2)n1C)C(=O)c1ccnc(OC2CCC2)c1 | -6.34 |
| Cc1cc(C)n(CC2CCCN2C(=O)c2cnc3n[nH]c(C)c3c2)n1 (centres undefined) | 152.9 |
| CCN(CC)C(=O)c1c(Br)cnn1CC | 113.9 |
| Cc1ccc(CN2CCOC3(COCCN(S(C)(=O)=O)C3)C2)s1.O=C(O)C(F)(F)F (centres undefined) | -6.803 |
| Cc1ccc(CC2COCCN(Cc3ccccc3)C2)nc1 (centres undefined) | 76.14 |
| CC(CC(=O)NS(C)(=O)=O)C1CCCCC1 (centres undefined) | 81.01 |
| CC(C)Cc1nnc2sc(-c3cc(C(C)C)n[nH]3)nn12 | 131.5 |
| CNS(=O)(=O)c1cccc(CNCc2ccsc2)c1 | 4.811 |
| Cc1cc2n(n1)CC(CNC1CCN(c3ccc(F)cc3)CC1)CN2 (centres undefined) | 8.147 |
| CN1CC2(CCN(C(=O)c3ccc4c(=O)n(C)cnc4c3)CC2)CC1=O | -1.826 |
| Cc1csc2c(=O)n3c(nc12)CCN(C(=O)c1ccccn1)CC3 | 118.3 |
| CCN1CCN(C2CCN(Cc3ccc(Cl)s3)CC2)C1=O | -13.73 |
| CN(C)C(=O)c1ccc(N2CCC3(CCC(=O)N(CCO)C3)CC2)nc1 | -10.7 |
| Cc1nn(C)c(C)c1C1COCCN1C(=O)c1n[nH]c2ccccc12 (centres undefined) | 16.5 |
| COc1ccc(C2CC(=O)Oc3cc(C)[nH]c(=O)c32)cc1 (centres undefined) | 5.191 |
| CC(c1ccccn1)N(C)Cc1ccc(-n2ccnc2)cc1 (centres undefined) | 100.9 |
| CN(CC(=O)N1CCN(c2ncccn2)CC1)c1ccc(Cl)cn1 | -31.13 |
| COC(=O)C(NC(=O)Nc1ccc(C(C)=O)cc1)C(C)C (centres undefined) | 123.5 |
| CC(C)(C)c1nc(CN2CCCC2Cn2cccn2)no1 (centres undefined) | 10.76 |
| CC1COCCN1Cc1nc(-c2ccc(Br)s2)no1 (centres undefined) | 104.9 |
| Cc1cc2cc(C(=O)N[C@@H]3CC[C@@H](N4CCOCC4)[C@@H]3O)ccc2o1 | -19.97 |
| Cn1ccc(CN2CCCC23CCN(Cc2cccc(F)c2)CC3)n1.O=C(O)C(F)(F)F.O=C(O)C(F)(F)F | 121.8 |
| CN1CCN(c2ccc(NS(=O)(=O)c3ccc(Cl)s3)cc2C(=O)O)CC1 | 118.1 |
| COc1ccccc1CN(Cc1cccnc1)CC1CCCO1.O=C(O)CC(O)(CC(=O)O)C(=O)O (centres undefined) | 117.4 |
| Cc1nn(C)c(C)c1CCC(=O)Nc1cn(C)c(=O)n(C)c1=O | -11.84 |
